Reference: PubChem BioAssay (EPA / NIEHS)
The source made the active and inactive calls. Rule for the calls: active = hit-call score of the fitted dose curve at least 0.9, where 1 is the maximum; inactive = score below 0.9.

Tests used:
[1] = ATG_GLI_CIS: Attagene CIS-FACTORIAL HepG2 Assay for human Zinc Finger Protein GLI1 (AID 2282945); conditions: HepG2, Attagene cis-factorial reporter mRNA, GLI element; actives raise or lower the signal
Method in brief: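 Bidirectional curve fits relative to DMSO, using reporter mRNA levels from RT-PCR plus capillary electrophoresis. Cells were HepG2 transiently carrying cis-regulated reporter constructs, harvested 24 h after dosing.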

[2] = target: Bile acid receptor (Homo sapiens) (UniProt Q96RI1); test: ATG_IR1_CIS: Attagene CIS-FACTORIAL HepG2 Assay for human Nuclear Receptor Subfamily 1 Group H Member 4 (NR1H4), IR1 submotif (AID 2282946); conditions: IR1 reporter transcription, actives raise or lower the signal
Method in brief: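 Cells (human HepG2) carry transiently transfected cis-promoter reporter transcription units. Compounds are incubated 24 h, total RNA is reverse-transcribed and amplified, and labelled fragments are resolved by capillary electrophoresis. Curves use DMSO as baseline.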

[3] = ATG_GRE_CIS: Attagene CIS-FACTORIAL HepG2 Assay for human Glucocorticoid Response Elements (GRE) (AID 2282947); conditions: HepG2 GRE cis-reporter, Attagene multiplex mRNA; actives raise or lower the signal
Method in brief: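 Transient MRTU transfection of human HepG2 liver cells; cis-regulated reporters report endogenous factors. 24 h dosing → RNA isolation → RT-PCR → 6-FAM primer extension → HpaI cut → CE fragment analysis. Bidirectional fit, DMSO negative control.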

[4] = ATG_M_32_CIS: Attagene CIS-FACTORIAL HepG2 Assay for M32 Transcription Factor (Internal Marker) (AID 2282949); conditions: HepG2 Attagene cis-factorial M32 reporter, mRNA; actives raise or lower the signal;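 note: background control marker of the multiplexed CIS panel rather than a real target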
Method in brief: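 Fluorescent capillary electrophoresis peaks of HpaI-digested, FAM-labelled RT-PCR reporter products give the signal. Source: transiently transfected human liver HepG2 cells, 24 h after chemical dosing; bidirectional fitting against DMSO.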

[5] = ATG_M_06_CIS: Attagene CIS-FACTORIAL HepG2 Assay for M06 Transcription Factor (Internal Marker) (AID 2282950); conditions: HepG2 Attagene CIS-FACTORIAL M06 internal marker reporter; actives raise or lower the signal
Method in brief: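 Cells (HepG2, transiently carrying cis-driven reporter units) receive chemical for 24 h before RNA isolation. Reporter cDNA is PCR-amplified, FAM-labelled by primer extension, HpaI-digested and sized on a capillary analyser.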

[6] = target: Hypoxia-inducible factor 1-alpha (Homo sapiens) (UniProt Q16665); test: ATG_HIF1a_CIS: Attagene CIS-FACTORIAL HepG2 Assay for human Hypoxia Inducible Factor 1 (HIF1A) (AID 2282951); conditions: HepG2 Attagene cis-factorial HIF1a reporter transcription; actives raise or lower the signal
Method in brief: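 Cis-element reporter constructs were transiently transfected into HepG2 cells, which were treated for 24 h; reporter RNA was reverse-transcribed, amplified, labelled and resolved by capillary electrophoresis.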

[7] = target: Hepatocyte nuclear factor 6 (Homo sapiens) (UniProt Q9UBC0); test: ATG_HNF6_CIS: Attagene CIS-FACTORIAL HepG2 Assay for human Hepatocyte Nuclear Factor 6 (HNF6) (AID 2282952); conditions: HepG2 Attagene cis-factorial HNF6 reporter transcription; actives raise or lower the signal
Method in brief: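 Cells are HepG2 carrying transiently transfected cis-promoter reporter units. Treatment lasts 24 h, after which reporter transcripts are reverse-transcribed, amplified, FAM-labelled and sized by capillary electrophoresis. DMSO serves as baseline.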

[8] = target: Heat shock factor protein 1 (Homo sapiens) (UniProt Q00613); test: ATG_HSE_CIS: Attagene CIS-FACTORIAL HepG2 Assay for human Heat Shock Transcription Factor 1 (HSE) (AID 2282953); conditions: HepG2 HSE cis-reporter, Attagene RNA transcription; actives raise or lower the signal
Method in brief: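 Liver-derived HepG2 cells carry transiently introduced multiple reporter units governed by cis promoters. Reporter RNA measured 24 h post-dose through reverse transcription, PCR amplification, fluorescent labelling and capillary electrophoresis, normalised to DMSO.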

[9] = ATG_MRE_CIS: Attagene CIS-FACTORIAL HepG2 Assay for human Metal Responsive Element (MRE) (AID 2282954); conditions: HepG2 MRE cis-reporter transcription, Attagene multiplex; actives raise or lower the signal
Method in brief: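 Transient MRTU transfection of HepG2 (FuGene 6); 24 h dosing; total RNA → oligo(dT) RT, PCR, 6-FAM primer extension, HpaI cut, CE. Bidirectional fit vs DMSO.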

[10] = ATG_PBREM_CIS: Attagene CIS-FACTORIAL HepG2 Assay for human Phenobarbital-responsive Enhancer Module (PBREM) (AID 2282955); conditions: HepG2 PBREM cis-reporter, Attagene multiplexed transcription; actives raise or lower the signal
Method in brief: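 Multiplexed cis-reporter readout in human hepatoma HepG2 cells; PBREM-regulated transcript quantified after 24 h exposure by fluorescent RT-PCR fragment analysis. Signal changes up or down fitted relative to DMSO.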

[11] = target: Paired box protein Pax-6 (Homo sapiens) (UniProt P26367); test: ATG_Pax6_CIS: Attagene CIS-FACTORIAL HepG2 Assay for human Paired Box 6 (PAX6) (AID 2282956); conditions: HepG2 CIS-FACTORIAL PAX6 reporter transcription, RNA readout; actives raise or lower the signal
Method in brief: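 HepG2 cells transiently transfected with multiplexed cis-promoter reporter units (endogenous TF activity) were dosed for 24 h. Reporter mRNA was quantified by RT-PCR, 6-FAM labeling, HpaI digestion and capillary electrophoresis; bidirectional fitting versus DMSO baseline.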

[12] = ATG_PXRE_CIS: Attagene CIS-FACTORIAL HepG2 Assay for human Pregnane X Receptor Element (PXRE) (AID 2282957); conditions: HepG2 Attagene CIS-FACTORIAL PXRE reporter, mRNA; actives raise or lower the signal
Method in brief: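 Multiplexed cis-reporter assay in transiently transfected human HepG2 cells; 24 h chemical exposure. Reporter transcripts quantified by RT-PCR with fluorescent labeling and capillary electrophoresis.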

[13] = ATG_PPRE_CIS: Attagene CIS-FACTORIAL HepG2 Assay for human Peroxisome Proliferator-activated Response Element (PPRE) (AID 2282958); conditions: HepG2 PPRE cis-element reporter, Attagene transcription factor profiling; actives raise or lower the signal
Method in brief: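 DMSO served as negative control and baseline for bidirectional curve fitting. Signal came from PPRE-regulated reporter mRNA in HepG2 cells, measured 24 h post-dosing by RT-PCR, 6-FAM primer extension and capillary electrophoresis.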

[14] = ATG_RORE_CIS: Attagene CIS-FACTORIAL HepG2 Assay for human RAR-related Orphan Receptor Element (RORE) (AID 2282959); conditions: HepG2 Attagene cis-factorial RORE reporter, mRNA; actives raise or lower the signal
Method in brief: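 Transfect HepG2 with MRTUs; treat 24 h; extract RNA; RT with oligo(dT); PCR with reporter-specific primers; 6-FAM primer extension; HpaI digest 2 h at 37 C; capillary electrophoresis. Fit vs DMSO, bidirectional.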

[15] = ATG_Sox_CIS: Attagene CIS-FACTORIAL HepG2 Assay for human SRY-box transcription factor (SOX) (AID 2282960); conditions: HepG2 Attagene cis-factorial SOX reporter, mRNA; actives raise or lower the signal
Method in brief: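 Fluorescence-labelled cDNA fragments from reporter transcripts, sized by CE, give the signal. Cells: HepG2, transiently transfected with cis-regulated reporter units. Exposure 24 h; DMSO negative control; bidirectional curve fitting.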

[16] = target: Transcription factor Sp1 (Homo sapiens) (UniProt P08047); test: ATG_Sp1_CIS: Attagene CIS-FACTORIAL HepG2 Assay for human Specificity Protein 1 (Sp1) (AID 2282961); conditions: HepG2 Sp1 cis-reporter transcription, actives raise or lower the signal
Method in brief: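 Chemicals are dosed onto HepG2 cells transfected with multiple cis-promoter reporter constructs, and after 24 h reporter RNA is reverse-transcribed, PCR-amplified and resolved by capillary electrophoresis for fluorescence quantitation; activity is scored up or down against DMSO.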

[17] = ATG_SREBP_CIS: Attagene CIS-FACTORIAL HepG2 Assay for human Sterol Regulatory Element Binding (SREBP) (AID 2282962); conditions: HepG2 Attagene cis-factorial SREBP reporter, mRNA; actives raise or lower the signal
Method in brief: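 HepG2 cells transiently transfected with multiplexed cis-element reporter units report endogenous transcription factor activity. After 24 h of chemical exposure, reporter mRNA was quantified by RT-PCR, 6-FAM labelling, HpaI digestion and capillary electrophoresis; bidirectional fits used DMSO as baseline.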

[18] = target: Signal transducer and activator of transcription 3 (Homo sapiens) (UniProt P40763); test: ATG_STAT3_CIS: Attagene CIS-FACTORIAL HepG2 Assay for human Signal Transducer and Activator of Transcription 3 (STAT3) (AID 2282963); conditions: HepG2, Attagene cis-factorial STAT3 reporter transcription; actives raise or lower the signal
Method in brief: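 Endogenous STAT3-responsive cis-element activity was read in transiently transfected HepG2 cells after 24 h treatment. Reporter transcripts were quantified via RT-PCR and capillary electrophoresis, with DMSO as negative control and bidirectional curve fitting.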

[19] = ATG_TA_CIS: Attagene CIS-FACTORIAL HepG2 Assay for human TA Basal Promoter (AID 2282964); conditions: HepG2 Attagene CIS-factorial TA basal promoter reporter; actives raise or lower the signal
Method in brief: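 Background internal-marker endpoint from a 52-component HepG2 cis-reporter panel. Cells treated 24 h; reporter transcripts quantified via RT-PCR and CE fluorescence against DMSO baseline.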

[20] = ATG_ISRE_CIS: Attagene CIS-FACTORIAL HepG2 Assay for human Interferon Regulatory Factor 1 (IRF1) binding to an Interferon-Stimulated Response Element (ISRE) (AID 2282948); conditions: HepG2 ISRE cis-reporter (Attagene), mRNA transcription readout; actives raise or lower the signal
Method in brief: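 HepG2 cells transiently transfected with multiplexed cis-promoter reporter units; after 24 h compound exposure, reporter mRNA quantified by RT-PCR, FAM labelling, HpaI digestion and capillary electrophoresis. Bidirectional fit versus DMSO baseline.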

Measured: AC50

Signal transducer and activator of transcription 3 (Homo sapiens), sequence (P40763 whole entry, looked up): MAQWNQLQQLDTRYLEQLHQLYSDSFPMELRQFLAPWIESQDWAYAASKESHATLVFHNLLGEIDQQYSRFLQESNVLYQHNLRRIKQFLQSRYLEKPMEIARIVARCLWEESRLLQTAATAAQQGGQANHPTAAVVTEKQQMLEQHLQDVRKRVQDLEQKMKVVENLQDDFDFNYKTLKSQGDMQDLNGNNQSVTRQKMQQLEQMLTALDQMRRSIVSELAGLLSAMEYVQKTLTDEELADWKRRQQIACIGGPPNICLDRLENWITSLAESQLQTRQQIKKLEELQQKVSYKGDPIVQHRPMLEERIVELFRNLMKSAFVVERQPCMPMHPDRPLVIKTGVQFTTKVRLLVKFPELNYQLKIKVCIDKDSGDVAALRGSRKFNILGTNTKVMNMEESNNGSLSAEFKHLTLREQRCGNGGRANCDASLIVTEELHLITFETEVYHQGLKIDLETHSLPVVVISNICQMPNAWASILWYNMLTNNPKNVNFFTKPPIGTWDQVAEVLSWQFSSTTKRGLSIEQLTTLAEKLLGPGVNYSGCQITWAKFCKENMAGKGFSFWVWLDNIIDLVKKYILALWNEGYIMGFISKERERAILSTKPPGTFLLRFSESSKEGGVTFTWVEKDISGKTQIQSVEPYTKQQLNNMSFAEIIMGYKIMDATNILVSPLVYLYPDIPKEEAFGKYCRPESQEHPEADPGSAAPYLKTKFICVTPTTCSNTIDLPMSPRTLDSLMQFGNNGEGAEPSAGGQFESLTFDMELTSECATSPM
Bile acid receptor (Homo sapiens), sequence (Q96RI1 whole entry, looked up, the tested form may be a part): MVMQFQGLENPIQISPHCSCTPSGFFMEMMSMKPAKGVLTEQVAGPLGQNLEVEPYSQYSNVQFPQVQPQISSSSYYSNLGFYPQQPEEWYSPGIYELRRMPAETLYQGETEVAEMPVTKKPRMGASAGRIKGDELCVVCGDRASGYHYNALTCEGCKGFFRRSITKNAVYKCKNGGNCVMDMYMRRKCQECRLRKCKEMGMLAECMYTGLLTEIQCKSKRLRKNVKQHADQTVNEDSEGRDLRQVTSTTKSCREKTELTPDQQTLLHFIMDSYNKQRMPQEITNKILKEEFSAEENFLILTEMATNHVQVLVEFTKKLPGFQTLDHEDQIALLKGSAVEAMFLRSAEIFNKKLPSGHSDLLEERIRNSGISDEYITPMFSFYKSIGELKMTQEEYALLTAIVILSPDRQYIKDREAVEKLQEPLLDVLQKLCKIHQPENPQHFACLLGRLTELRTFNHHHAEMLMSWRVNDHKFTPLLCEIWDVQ
Heat shock factor protein 1 (Homo sapiens), sequence (Q00613 whole entry, looked up): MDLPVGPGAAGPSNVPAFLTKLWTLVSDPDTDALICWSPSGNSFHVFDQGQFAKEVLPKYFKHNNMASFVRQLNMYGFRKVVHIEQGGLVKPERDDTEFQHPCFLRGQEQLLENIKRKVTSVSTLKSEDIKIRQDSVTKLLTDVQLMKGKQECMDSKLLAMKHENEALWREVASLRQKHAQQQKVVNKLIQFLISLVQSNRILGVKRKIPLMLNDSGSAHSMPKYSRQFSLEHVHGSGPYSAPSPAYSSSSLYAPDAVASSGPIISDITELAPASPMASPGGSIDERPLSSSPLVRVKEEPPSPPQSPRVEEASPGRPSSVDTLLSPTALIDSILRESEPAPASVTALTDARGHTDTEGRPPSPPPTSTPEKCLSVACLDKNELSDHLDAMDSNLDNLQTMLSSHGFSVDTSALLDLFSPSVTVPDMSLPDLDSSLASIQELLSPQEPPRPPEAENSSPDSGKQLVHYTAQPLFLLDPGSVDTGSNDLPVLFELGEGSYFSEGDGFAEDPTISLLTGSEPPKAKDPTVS
Paired box protein Pax-6 (Homo sapiens), sequence (P26367 whole entry, looked up): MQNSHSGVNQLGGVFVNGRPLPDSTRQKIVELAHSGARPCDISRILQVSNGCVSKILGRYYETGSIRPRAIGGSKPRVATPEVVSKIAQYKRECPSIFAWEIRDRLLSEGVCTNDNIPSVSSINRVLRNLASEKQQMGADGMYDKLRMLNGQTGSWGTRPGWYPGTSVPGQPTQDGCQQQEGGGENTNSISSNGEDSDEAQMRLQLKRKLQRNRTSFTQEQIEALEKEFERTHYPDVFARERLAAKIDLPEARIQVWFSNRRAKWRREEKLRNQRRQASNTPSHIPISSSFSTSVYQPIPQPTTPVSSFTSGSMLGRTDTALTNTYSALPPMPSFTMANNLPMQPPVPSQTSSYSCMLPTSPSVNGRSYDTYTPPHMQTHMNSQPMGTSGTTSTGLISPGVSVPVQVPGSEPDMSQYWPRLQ
Transcription factor Sp1 (Homo sapiens), sequence (P08047 whole entry, looked up): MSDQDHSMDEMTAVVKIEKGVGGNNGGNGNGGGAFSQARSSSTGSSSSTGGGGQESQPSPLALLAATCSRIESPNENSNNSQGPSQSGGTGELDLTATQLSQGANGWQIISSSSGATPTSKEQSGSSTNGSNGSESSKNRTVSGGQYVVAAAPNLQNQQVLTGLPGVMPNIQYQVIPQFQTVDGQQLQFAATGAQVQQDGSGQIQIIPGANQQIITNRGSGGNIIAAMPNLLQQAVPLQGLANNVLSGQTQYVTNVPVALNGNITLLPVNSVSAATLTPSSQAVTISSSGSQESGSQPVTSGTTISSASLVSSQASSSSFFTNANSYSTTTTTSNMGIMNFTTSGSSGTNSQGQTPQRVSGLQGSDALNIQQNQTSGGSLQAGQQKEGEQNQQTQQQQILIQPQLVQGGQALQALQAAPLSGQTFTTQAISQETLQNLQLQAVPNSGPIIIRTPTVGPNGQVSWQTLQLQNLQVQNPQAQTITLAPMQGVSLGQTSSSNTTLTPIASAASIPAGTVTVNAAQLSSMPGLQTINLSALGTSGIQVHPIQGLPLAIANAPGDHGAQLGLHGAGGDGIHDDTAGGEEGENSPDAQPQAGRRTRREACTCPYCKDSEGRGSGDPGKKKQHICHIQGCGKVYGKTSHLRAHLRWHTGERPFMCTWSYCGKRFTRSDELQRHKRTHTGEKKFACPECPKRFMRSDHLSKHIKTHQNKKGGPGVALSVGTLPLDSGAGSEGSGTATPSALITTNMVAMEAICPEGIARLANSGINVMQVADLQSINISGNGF
Hypoxia-inducible factor 1-alpha (Homo sapiens), sequence (Q16665 whole entry, looked up): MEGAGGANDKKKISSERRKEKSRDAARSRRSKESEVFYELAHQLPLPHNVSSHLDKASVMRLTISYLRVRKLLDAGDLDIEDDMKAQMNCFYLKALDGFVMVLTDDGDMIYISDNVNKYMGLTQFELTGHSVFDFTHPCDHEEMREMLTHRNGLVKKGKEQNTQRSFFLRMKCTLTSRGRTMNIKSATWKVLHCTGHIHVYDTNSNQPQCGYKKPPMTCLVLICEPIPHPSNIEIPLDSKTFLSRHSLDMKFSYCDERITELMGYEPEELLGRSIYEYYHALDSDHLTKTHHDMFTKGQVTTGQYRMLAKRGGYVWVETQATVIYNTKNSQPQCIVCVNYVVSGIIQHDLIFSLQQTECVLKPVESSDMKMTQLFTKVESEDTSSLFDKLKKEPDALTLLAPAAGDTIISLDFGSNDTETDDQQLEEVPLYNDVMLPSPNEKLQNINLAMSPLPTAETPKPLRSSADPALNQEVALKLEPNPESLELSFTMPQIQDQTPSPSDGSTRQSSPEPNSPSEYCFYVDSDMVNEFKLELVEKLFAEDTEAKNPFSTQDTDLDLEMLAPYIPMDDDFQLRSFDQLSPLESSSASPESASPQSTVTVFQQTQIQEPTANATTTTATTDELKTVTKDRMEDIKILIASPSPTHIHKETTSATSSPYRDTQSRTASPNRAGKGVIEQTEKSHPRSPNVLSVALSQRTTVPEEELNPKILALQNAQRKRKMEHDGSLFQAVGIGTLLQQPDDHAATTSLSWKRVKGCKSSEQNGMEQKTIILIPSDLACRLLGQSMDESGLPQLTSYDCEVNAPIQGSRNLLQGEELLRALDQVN
Hepatocyte nuclear factor 6 (Homo sapiens), sequence (Q9UBC0 whole entry, looked up): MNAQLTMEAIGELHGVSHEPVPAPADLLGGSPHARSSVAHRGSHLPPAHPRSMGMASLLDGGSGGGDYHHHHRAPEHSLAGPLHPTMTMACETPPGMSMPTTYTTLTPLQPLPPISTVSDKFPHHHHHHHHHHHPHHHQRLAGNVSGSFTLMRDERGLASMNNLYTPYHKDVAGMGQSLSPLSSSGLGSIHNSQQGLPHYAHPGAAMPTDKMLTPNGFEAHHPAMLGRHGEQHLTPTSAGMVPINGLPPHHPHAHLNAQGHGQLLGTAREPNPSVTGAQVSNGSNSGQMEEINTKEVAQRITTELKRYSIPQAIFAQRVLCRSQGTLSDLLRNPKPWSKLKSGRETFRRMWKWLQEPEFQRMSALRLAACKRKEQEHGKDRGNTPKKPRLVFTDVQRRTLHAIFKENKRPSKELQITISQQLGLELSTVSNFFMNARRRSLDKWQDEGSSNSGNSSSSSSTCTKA

CCc1ccc(C)nc1
not listed: [20]
inactive: all other assays above

COCCOCCC[Si](C)(O[Si](C)(C)C)O[Si](C)(C)C
active: [2] 51 µM | [3] 8.99 µM | [8] 20.3 µM | [10] 8.38 µM | [12] 0.752 µM | [15] 8.52 µM | [16] 9.13 µM | [17] 6.62 µM
not listed: [19] | [20]
inactive: all other assays above

O=C(O)CCC(F)(F)C(F)(F)C(F)(F)C(F)(F)C(F)(F)C(F)(F)C(F)(F)F
active: [13] 64.4 µM
not listed: [9] | [20]
inactive: all other assays above

CC(C)(C)c1cc(Cc2cc(C(C)(C)C)c(O)c(C(C)(C)C)c2)cc(C(C)(C)C)c1O
active: [12] 0.513 µM
not listed: [19] | [20]
inactive: all other assays above

Cc1ccc(O)c(-n2nc3ccccc3n2)c1
active: [12] 12.2 µM | [13] 13.5 µM
not listed: [11] | [20]
inactive: all other assays above

OCC(O)CC(F)(F)C(F)(F)C(F)(F)C(F)(F)F (stereo unspecified)
not listed: [6] | [9] | [11]
inactive: all other assays above

CCc1cccc(C)c1N(C(=O)C(=O)O)C(C)COC (stereo unspecified)
not listed: [11] | [20]
inactive: all other assays above

CC1=CCC2C(=O)OC(=O)C2C1 (stereo unspecified)
not listed: [6] | [9] | [11]
inactive: all other assays above

CCN=C1C=CC(=C(c2ccc(N(CC)CC)cc2)c2ccc(N(CC)CC)cc2)c2ccccc21
active: [1] 5.55 µM | [2] 0.911 µM | [8] 1.01 µM | [9] 1.03 µM | [10] 0.0478 µM | [11] 1.78 µM | [12] 1.23 µM | [14] 0.068 µM | [15] 0.0762 µM | [19] 1.23 µM
inactive: [3] | [4] | [5] | [7] | [13] | [16] | [17] | [18]
